A selection: hits, their analogues and other compounds. The true share with any hit is near 3.4%.
MITF primary: human MITF inhibition, primary screen; inhibition, % at 2.6 µM; actives 0.91% (n = 650,000); O75030; AlphaScreen MITF homodimerization, bead proximity signal; in the data active = inhibition above about 50%
Target sequence (O75030 whole entry, looked up): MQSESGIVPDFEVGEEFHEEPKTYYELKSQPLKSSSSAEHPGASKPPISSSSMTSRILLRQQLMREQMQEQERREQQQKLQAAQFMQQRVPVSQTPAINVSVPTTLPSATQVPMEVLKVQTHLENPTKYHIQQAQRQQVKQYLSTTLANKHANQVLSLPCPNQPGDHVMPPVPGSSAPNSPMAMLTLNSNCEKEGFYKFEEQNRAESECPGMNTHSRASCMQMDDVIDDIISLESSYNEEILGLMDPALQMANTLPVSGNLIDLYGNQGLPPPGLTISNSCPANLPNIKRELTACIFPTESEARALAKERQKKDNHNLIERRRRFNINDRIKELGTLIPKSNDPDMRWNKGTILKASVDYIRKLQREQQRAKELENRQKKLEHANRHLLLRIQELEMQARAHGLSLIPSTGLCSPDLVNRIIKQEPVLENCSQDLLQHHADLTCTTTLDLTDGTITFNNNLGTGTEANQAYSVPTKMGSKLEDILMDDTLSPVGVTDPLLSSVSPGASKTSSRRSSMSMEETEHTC
TEAD-YAP block: TEAD-YAP interaction inhibition. HEK-TIYL cells, TEAD-Gal4/YAP UAS-luciferase luminescence. inhibition, % at 9.12 µM. actives 1.4% (n = 640,000); in the data active = inhibition above about 32%
GPR151 ag: activators of human GPR151. activation, % at 11.2 µM. actives 1% (n = 650,000). PathHunter beta-arrestin GPR151 cells, luminescence. Q8TDV0; in the data active = activation above about 4.9%
FBW7 activator: activators of human E3 ligase FBW7; normalized activity (activation), % at 26.1 µM; AID 1259310; actives 0.13% (n = 650,000); Q969H0; AlphaScreen FBW7–phospho-cyclin E peptide binding, activator screen; in the data active = normalized activity above about 1.9%;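 also: purified mutant Fbw7 with reduced substrate affinity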
MITF inh conf: confirmation of human MITF inhibitors. actives 16% (n = 4,700). AlphaScreen MITF homodimerization, biotin/His-MITF beads. shares compounds with MITF primary. inhibition, % at 2.6 µM;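 active = inhibition above a cutoff derived from the DMSO control wells, cut at about 28% in these data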;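 also: inhibitors lower the bead chemiluminescence by keeping MITF from dimerizing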
AlphaScreen DR: AlphaScreen optical interference, dose response counter-screen | actives 6% (n = 480) | IC50, µM | shares compounds with MITF primary | AlphaScreen optical interference counterscreen, cell-free; call rule not given here
AS interf ctr: counter-screen: compounds optically interfering with AlphaScreen; shares compounds with MITF primary; LysRS AlphaScreen counterscreen, signal interference, triplicate; inhibition, % at 2.6 µM; actives 7.6% (n = 4,700); AID 1259376;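 active = inhibition above a cutoff derived from the DMSO control wells, cut at about 30% in these data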
A number is an active result; n = inactive; x = no result shown.

SMILES | MITF primary | TEAD-YAP block | GPR151 ag | FBW7 activator | MITF inh conf | AS interf ctr | others
O=[N+]([O-])c1ccc(/C=N/Nc2nc3ccccc3o2)cc1 | n | n | n | n | x | x
CCCC/C(C)=N/NC(=O)C(O)c1ccccc1 (stereo not given) | n | n | n | n | x | x
O=C(c1ccc2c(=O)n(C3CCCCC3)c(=S)[nH]c2c1)N1CCN(c2ccccc2)CC1 | n | n | n | n | x | x
Cc1ccc(N=c2c([N+](=O)[O-])nn(-c3cccc(Cl)c3)n2O)cc1 | n | n | n | n | x | x
Cc1ccccc1OCCNCC(C)O (stereo not given) | 53 | n | n | n | n | n
COc1ccc(OC)c(CN2CCN(CC3CC=CCC3)CC2)c1 (stereo not given) | 54 | n | n | n | n | n
Cc1n[nH]c(C)c1NC(=O)CN1CCCCCC1 | 62 | n | n | n | n | n
Cc1ccc(/C(O)=C/c2nc3ncc(Br)cc3[nH]c2=O)cc1 | n | n | n | n | x | x
O=C(NCC1CCCO1)C1CCN(Cc2c[nH]c3ccccc23)CC1 (stereo not given) | 55.0 | n | n | n | n | n
O=c1oc2ccc3ccccc3c2cc1-c1csc(-c2cc3c(ccc4ccccc43)oc2=O)n1 | n | n | n | n | x | x
CN(C)c1cccc(C(=O)N2N=C(C(F)F)CC2(O)C(F)F)c1 (stereo not given) | 75.0 | n | n | n | n | n
O=C(NCCCc1ccncc1)C1CC12CCN(C(=O)c1cc3ccccc3o1)CC2 (stereo not given) | n | n | n | n | x | x
CC1(C)[C@H]2CC=C(CN3CCc4nnc(CNC(=O)Cc5ccccc5)n4CC3)[C@@H]1C2 | n | n | n | n | x | x
Cc1ccc(NC(=O)CN2CCC(C(=O)NC3CC3)CC2)cc1 | 112 | n | n | n | n | n
COC(=O)C1=CN(Cc2ccc(OC)c(OC)c2)C=C(C(=O)OC)C1c1ccc(OC)c(O)c1 | n | n | n | n | x | x
Cc1c(C(=O)NCc2ccco2)oc2ccc(S(=O)(=O)N3CCC(C)CC3)cc12 | n | n | n | n | x | x
Cc1nc(-c2ccc3cnc(Nc4ccc(-n5cnc(N6CCOCC6)n5)cc4)nc3c2)n[nH]1 | n | n | n | n | x | x
c1ccc2c(c1)OCC(c1nc3ncc(-c4ccncc4)cc3[nH]1)O2 (stereo not given) | n | n | n | n | x | x
CCCCC(C(=O)O)N1C(=O)/C(=C\c2ccc(C)o2)SC1=S (stereo not given) | n | n | n | n | x | x
COc1ccc(S(=O)(=O)CCC(=O)N2CCN(c3cccc(C)c3C)CC2)cc1 | 63.1 | n | n | n | n | n
O=C(CSc1cccc[n+]1[O-])Nc1ccc(Br)cc1F | n | n | n | n | x | x
Cc1cccc(CN2CCN(Cc3ccccn3)CC2)c1 | 72 | n | n | n | n | n
CN1CCN(C(=S)NC(=O)c2ccccc2)CC1 | n | n | n | n | x | x
O=C(Nc1cc(F)ccc1F)c1ccc2c(=O)n(-c3ccccc3)c(=S)[nH]c2c1 | n | n | n | n | x | x
Cc1ccc(-c2nc(C#N)c(N3CCN(C(=O)c4ccc(Cl)cc4)CC3)o2)cc1 | 68 | n | n | n | n | n
SMILES | MITF primary | TEAD-YAP block | GPR151 ag | FBW7 activator | MITF inh conf | AS interf ctr | others
O=C(NCc1ccccc1)NC1(C(=O)N2CCCC2)CCCCC1 | 68 | n | n | n | n | 32
COCCNC(=O)C1CC(c2ccc(OC)c(OC)c2)=NO1 (stereo not given) | n | n | n | n | x | x
CN(C)[C@@H]1C(=O)C(C(=O)NCN2CCCC2)=C(O)[C@@]2(O)C(=O)C3=C(O)c4c(O)cccc4[C@@](C)(O)[C@H]3C[C@@H]12 | 75.2 | n | n | n | 80.6 | n | AlphaScreen DR=n
CCOC(=O)CC(=O)CSc1nc(N)c2c3c(sc2n1)CCCC3 | n | n | n | n | x | x
Cn1c(SCc2cc(=O)n3c(n2)sc2ccccc23)nnc1C(F)(F)F | 60.3 | n | n | n | 78.5 | n | AlphaScreen DR=n
COc1ccc2nc(NC(=O)c3sc4nc(C)[nH]c(=O)c4c3C)sc2c1 | n | n | n | n | x | x
CCOc1ccc(C2C(C#N)=C(N)OC3=C2C(=O)CCC3)cc1 (stereo not given) | 54 | n | n | n | n | n
COc1cc(/C=C2/N=C(c3cccc(Cl)c3Cl)OC2=O)cc(Br)c1OC(C)=O | 80 | n | n | n | n | n
CC1CN(CCOc2ccc(Cl)cc2Br)CC(C)O1 (stereo not given) | n | n | n | n | x | x
COc1ccc(-n2nc3c(c2NC(=O)C2CCCCC2)CS(=O)(=O)C3)cc1 | n | n | n | n | x | x
Cc1ccc(CN2CCN(CC3CC4C=CC3C4)CC2)cc1 (stereo not given) | 74 | n | n | n | n | n
O=C(NC1CCCCCCC1)C1CCCN1S(=O)(=O)c1cccc2nsnc12 (stereo not given) | n | n | n | n | x | x
Cc1cc(OCCCCN2CC(C)OC(C)C2)ccc1[N+](=O)[O-] (stereo not given) | n | n | n | n | x | x
CC(C)N1CCN(C(=O)c2ccncc2)CC1 | 78.0 | n | n | n | n | n
Fc1ccc(CN2CCN(CCCc3ccccc3)CC2)cc1 | 58.6 | n | n | n | n | n
Fc1ccc(CN2CCN(Cc3ccccn3)CC2)cc1 | 70 | n | n | n | n | n
c1ccc(CN2CCN(Cc3cccnc3)CC2)nc1 | 74.1 | n | n | n | n | n
Cc1cccc(NC(=O)CNCc2cccnc2)c1C | 83.2 | n | n | n | n | n
O=C(Nc1nnc(COc2ccccc2)o1)c1ccccc1 | n | n | n | n | x | x
COc1cccc(-c2cc(CNC(=O)c3ccc4c(c3)OCO4)no2)c1 | 51.0 | n | n | n | n | n
O=[N+]([O-])c1ccccc1S(=O)(=O)N1CCN(C2CCN(Cc3ccccc3)CC2)CC1 | 74 | n | n | n | n | n
O=C(NC1CCCCC1)N1CCN2C(=O)[C@@H]3CCCN3C(=O)[C@H]2C1 | 82 | n | n | n | 71 | n | AlphaScreen DR=n
CCC(C)c1ccccc1OCCNCCCOC (stereo not given) | 58 | n | n | n | n | n
O=C(CCc1nnc(C2(c3ccc(Cl)cc3)CCC2)o1)NCCCc1cccnc1 | n | n | n | n | x | x
Clc1ccccc1CN1CCN(C2CCCCCC2)CC1 | 74 | n | n | n | n | n
SMILES | MITF primary | TEAD-YAP block | GPR151 ag | FBW7 activator | MITF inh conf | AS interf ctr | others
CCCCC[C@H](O)/C=C/[C@H]1[C@H](O)CC(=O)[C@@H]1C/C=C\CCCC(=O)NCCCCCNC(=O)CCCCC1SC[C@@H]2NC(=O)N[C@H]12 (stereo not given in full) | 123.6 | x | n | x | 124.1 | 100.6
CC(=O)N1CCc2cc(Br)cc(S(=O)(=O)NCc3ccc(C)o3)c21 | n | n | n | n | x | x
C=CCc1cccc(OC)c1OCCCN1CCN(C)CC1 | 78 | n | n | n | n | n
O=C(NCC(c1cccs1)S(=O)(=O)c1ccc(Cl)cc1)c1ccco1 (stereo not given) | 70 | n | n | n | 59 | n | AlphaScreen DR=n
CCN(C(=O)C1COc2ccccc2O1)C12CC3CC(CC(C3)C1)C2 (stereo not given) | 60.8 | n | n | n | 70.7 | n | AlphaScreen DR=n
CCC(C)c1ccccc1OCCNCCN(C)C (stereo not given) | 67 | n | n | n | 59 | n | AlphaScreen DR=n
Cc1ccc(-c2ncn(-c3ccc(Nc4cc(-n5cnc(Nc6ccccc6)n5)c(F)cn4)cc3)n2)cn1 | 90.7 | n | n | n | 52.0 | n | AlphaScreen DR=n

Assay outcomes deposited in PubChem by The Scripps Research Institute Molecular Screening Center.
